Ba/F3 V617F tox = lowers viability of Ba/F3 cells expressing EpoR and JAK2V617F; ATP luminescence; inhibition, % at 5.6 µM; 220,000 compounds, 1.1% hits; AID 1446;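 active means inhibition above the campaign mean plus 3 SD over all tested compounds, cut at about 24% in these data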;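 further: cytokine-independent growth of Ba/F3 cells driven by EpoR plus mutant JAK2; 0% = DMSO-treated cells and 100% = JAK inhibitor I control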
aSyn 5UTR inh = 5' untranslated region of α-synuclein, MLPCN primary screen; alpha-synuclein 5'UTR reporter, inhibitor activity; inhibition, % (tested at 7.5 µM); 300,000 compounds, 0.82% hits; in the data active means inhibition above about 60%; inconclusive means no clear call, values can overlap the other calls;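 further: H4 neuroglioblastoma cells stably carrying SNCA 5'UTR luciferase fusion; 0% = DMSO wells and 100% = positive control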
BaF3 tox = reduces parental Ba/F3 cell viability, JAK2V617F counter-screen; CellTiter-Glo ATP luminescence; inhibition, % at 5.6 µM; 220,000 compounds, 1.1% hits; AID 1486;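 active means inhibition above a per-campaign cutoff, the mean inhibition of all tested compounds plus 3 SD, cut at about 27% in these data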;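 further: 0% = DMSO wells and 100% = JAK Inhibitor I control wells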
APP 5UTR inh = APP translation inhibition. SH-SY5Y APP 5'UTR-luciferase reporter, luminescence. inhibition, % at 2 µM. 190,000 compounds, 0.82% hits. AID 1285;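 active means inhibition above a set limit, derived from the sample mean plus 3 SD, cut at about 45% in these data; inconclusive means one replicate passes the limit while the other fails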
KLF5 inhibitor = inhibitors of KLF5 expression; AID 1700; inhibition, % at 5 µM; DLD-1 KLF5 promoter-luciferase reporter, luminescence; 290,000 compounds, 0.23% hits;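 active means inhibition above a per-plate limit of that plate's mean compound inhibition plus 3 SD, cut at about 60% in these data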;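 further: 0% = DMSO wells and 100% = LY294002 at 200 µM; higher means less KLF5 promoter-driven luciferase light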
IEC-6 cytotox = kills IEC-6 intestinal cells in KLF5 counter-screen; IEC-6 cytotoxicity, luminescence viability; inhibition, % at 5 µM; 290,000 compounds, 0.78% hits; AID 1825;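 further: 0% = plate median of test compound wells and 100% = cytotoxic reference compound wells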
IEC-6 tox confirm = IEC-6 cytotoxicity, confirmation assay | shares compounds with IEC-6 cytotox | IEC-6 rat intestinal epithelial viability, luminescence | inhibition, % at 5 µM | 1,900 compounds, 63% hits | AID 1907;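 further: 0% = vehicle and 100% = reference cytotoxic drug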
The depositor's hits bear a star; ? = inconclusive; . = not tested or not shown. Shown are actives, neighbours in structure and some others; about 2.2% of the full set was active somewhere. Unless noted, no stated cut-off is given here; in the data, active means inhibition above about 22%; inactive means the rest.

SMILES	Ba/F3 V617F tox	aSyn 5UTR inh	BaF3 tox	APP 5UTR inh	KLF5 inhibitor	IEC-6 cytotox	IEC-6 tox confirm
O=C(c1ccc(Cl)cc1)C(CN1CCCCC1)c1ccccc1 (centres undefined)	.	-106	.	.	-25	22*	20
O=C(c1ccc(CS(=O)c2ccccc2Cl)o1)N1CCOCC1 (centres undefined)	.	13	.	.	-3	-4	.
Cc1ccc(CNC(=O)CNC(=S)N(Cc2ccccc2)Cc2ccccc2F)cc1	8	27	14	-4	17	-5	.
Cc1noc(C)c1COc1cccc(C(=O)OCC(=O)N2CC(=O)Nc3ccccc32)c1	4	65*	3	93*	17	79*	43*
CC(=O)c1ccc(Nc2c3c(nc4ccccc24)CCCC3)cc1	2	-195	-4	.	-10	25*	20
COc1ccc(CN2CCN(C3CCC3)CC2CCO)c(C)c1C (centres undefined)	.	-13	.	.	-12	-4	.
COc1ccccc1-n1c(CNC(=O)c2ccc(S(=O)(=O)N3CCCCC3)cc2)n[nH]c1=S	.	-6	.	.	-8	13	.
CC(C)c1ccc(NC(=O)C(c2ccccc2)N2CCN(C(=O)c3ccco3)CC2)cc1 (centres undefined)	-2	-14	6	-33	-53	46*	16
COc1ccc(/C=N/Nc2ncnc(Cl)c2N)cc1OC	2	-39	4	-12	-36	1	.
CN(CC(=O)Nc1ccc(N2CCOCC2)cc1)C(=O)CCNC(=O)c1ccc(Br)cc1	.	-4	.	.	.	.	.
Nc1nn(-c2ccccc2)c(N)c1N=Nc1cccc(F)c1	84*	-57	80*	.	-36	77*	59*
COc1ccccc1/C=N/NC(=O)c1cc2c(OC)c(OC)ccc2[nH]1	.	-61	.	.	57	47*	15
CN(C(=O)COC(=O)C1CCN(S(=O)(=O)c2c(Cl)cccc2Cl)CC1)C1CCCCC1	.	-12	.	.	.	.	.
Cc1ccc(S(N)(=O)=O)cc1NC(=O)c1ccc2c3c(cccc13)CC2	.	30	.	.	-20	7	.
COc1ccc2nc(NC(=O)c3ccccc3C(=O)O)sc2c1	.	5	.	.	-19	2	.
C[C@@H]1CCC(=O)N(C[C@@H](C)CSc2ccccc2)CC1	.	2	.	.	-26	-8	.
C/C(=N\NC(=O)c1cc(C)nc2ccccc12)c1ccncc1	.	-12	.	.	38	42*	-4
N#CC1=C(N)Oc2cc(N)ccc2C1c1cccc(F)c1 (centres undefined)	.	-137	.	.	38	51*	42*
O=C(Nc1sc2c(c1C(=O)O)CCCC2)c1ccc(F)cc1	.	-94	.	.	-2	2	.
COCc1cc(=O)[nH]c(Nc2nc3ccc(C)cc3o2)n1	1	16	7	15	-58	26*	36*
CCCCc1ccc(NC(=O)Nc2cnccn2)cc1	.	-98	.	.	-24	45*	23*
CC(NC(=O)c1ccc([N+](=O)[O-])o1)C12CC3CC(CC(C3)C1)C2 (centres undefined)	.	-168	.	.	-7	60*	5
COc1nn(-c2ccccc2)c(=O)c(Cl)c1Cl	.	-347	.	.	-7	100*	23*
Cc1cc(C(=O)N/N=C/c2ccc3c(c2)OCO3)c2ccccc2n1	56*	-7	52*	.	36	39*	35*
CC(NC(=O)COC(=O)COc1cccc2c1OC(C)(C)C2)c1ccccc1 (centres undefined)	.	6	.	.	0	4	.
SMILES	Ba/F3 V617F tox	aSyn 5UTR inh	BaF3 tox	APP 5UTR inh	KLF5 inhibitor	IEC-6 cytotox	IEC-6 tox confirm
C=CCN1C(=O)/C(=C\C=C2\N(C)c3ccccc3C2(C)C)SC1=S	-1	-3	0	-6	-1	6	.
CCOC(=O)c1c(-c2ccccc2)csc1NC(=O)CCN1C(=O)c2ccccc2C1=O	-1	3	3	-7	-4	3	.
CCCn1c(C(C)Nc2nc(-c3cc(Cl)c(N)c(Cl)c3)cs2)nc2cc(Cl)c(N3CCCCC3)cc21 (centres undefined)	.	6	.	.	9	6	.
CCCNc1nc2c(c(=O)n(C)c(=O)n2C)n1CCc1ccccc1	-1	-17	3	-7	2	0	.
O=C(c1ccc(N2C(=O)C3C4CC(C(Br)C4Br)C3C2=O)cc1)N1CCCCC1 (centres undefined)	.	2	.	.	-3	0	.
CC(=O)Nc1nc(-c2ccc3c(c2)CCN3C(=O)C2CC2)c(C)s1	.	-255	.	.	-40	49*	4
Cc1cc(NC(=O)c2ccc3c(c2)OCO3)no1	-3	-60	3	-92	-106	4	.
COc1ccc(-n2cccc2/C=C2/NC(=O)N(c3cccc(Cl)c3)C2=O)cc1	0	-143	11	-23	-32	5	.
Cc1cc(-c2ccccc2)nc(N2CCN(c3ccccn3)CC2)n1	2	3	1	-11	-25	26*	41*
COc1cc(O)c2c(=O)cc(-c3ccccc3)oc2c1	-2	-145	-7	-44	-53	-3	.
CC1Cc2cc(/C(O)=C3/C(=O)C(=O)N(CCCN4CCOCC4)C3c3ccc(C(C)C)cc3)ccc2O1 (centres undefined)	.	-27	.	.	-20	-9	.
Brc1ccc(CSc2nnc(-c3ccccn3)n2Cc2ccco2)cc1	1	9	10	4	5	28*	22
CCN1CCN(c2nc(Nc3ccccc3F)nc(N)c2[N+](=O)[O-])CC1	-5	20	-4	.	-23	2	.
CCOC(=O)N/N=C/c1ccc(N(CC)CC)cc1O	3	-432	4	27	-32	2	.
COc1cc(CN2CCc3ccccc3C2)ccc1O	97*	-39	103*	.	19	30*	16
Cc1cc(OCc2cc(C(=O)NC(C)c3c(C)nn(C)c3C)no2)cc(C)c1Cl (centres undefined)	.	-114	.	.	-176	2	.
Cc1nc([N+](=O)[O-])cn1CC(=O)c1ccc(OC(F)(F)F)cc1	.	-7	.	.	-31	0	.
O=C(CCCn1nnnc1CN1CCOCC1)N1CCN(c2ccccc2F)CC1	.	4	.	.	-12	3	.
C/C(CCc1ccccc1)=N\NC(=O)C(=O)Nc1cccc(Cl)c1	1	-13	-4	8	-13	-1	.
CCOc1ccc(N(C)S(=O)(=O)c2ccc(-c3cc(C)no3)s2)cc1	.	-59	.	.	39	57*	38*
O=S(=O)(c1ccc(Cl)cc1)N1CCC(c2nc3ccccc3[nH]2)CC1	.	76*	.	.	3	31*	28*
C=CCn1c(C)c(/C=C/c2cc[n+](C)cc2)c2ccccc21	.	22	.	.	-5	8	.
CCOc1ccc(S(=O)(=O)NCc2cccnc2)cc1NC(=O)c1ccccc1F	.	-43	.	.	26	33*	7
CCOC(=O)c1c(C)[nH]c(C(=O)N/N=C/c2ccc(OC)c(OC)c2)c1C	.	-9	.	.	36	62*	49*
COc1cccc(OC)c1C(=O)Nc1ccccc1N1CCCCC1	.	23	.	.	3	26*	2
O=C(Cc1ccc(-n2cccc2)cc1)NCc1ccccc1Cl	-1	-24	6	5	-24	29*	32*
O=C1c2ccccc2C(=O)c2[nH]c(=O)[nH]c21	.	93*	.	.	47	101*	98*
O=C(COc1ccccc1-c1ccccc1)NN=C1CCCC1	3	29	6	82*	31	53*	-8
CN(C)CCNC(=O)c1cc2c(s1)-c1ccc(Cl)cc1SC2	.	100*	.	.	-43	101*	28*
